Values joined by “and” are separate entries in the source; they are usually repeats but may differ in a detail not shown here. Equal entries are not always repeated. The campaign covered roughly 400,000 compounds. About 2,100 (0.53%) were called active. Roughly 14% stayed inconclusive and do not appear here. The rule behind the calls is not given here. Shown is part of a subset that was picked to be rich in actives.
Biological target: Ataxin-2 (Homo sapiens) (UniProt Q99700)
Assay: qHTS for Inhibitors of ATXN expression.
Format: functional

Chain of Ataxin-2 (Homo sapiens) (Q99700 whole entry): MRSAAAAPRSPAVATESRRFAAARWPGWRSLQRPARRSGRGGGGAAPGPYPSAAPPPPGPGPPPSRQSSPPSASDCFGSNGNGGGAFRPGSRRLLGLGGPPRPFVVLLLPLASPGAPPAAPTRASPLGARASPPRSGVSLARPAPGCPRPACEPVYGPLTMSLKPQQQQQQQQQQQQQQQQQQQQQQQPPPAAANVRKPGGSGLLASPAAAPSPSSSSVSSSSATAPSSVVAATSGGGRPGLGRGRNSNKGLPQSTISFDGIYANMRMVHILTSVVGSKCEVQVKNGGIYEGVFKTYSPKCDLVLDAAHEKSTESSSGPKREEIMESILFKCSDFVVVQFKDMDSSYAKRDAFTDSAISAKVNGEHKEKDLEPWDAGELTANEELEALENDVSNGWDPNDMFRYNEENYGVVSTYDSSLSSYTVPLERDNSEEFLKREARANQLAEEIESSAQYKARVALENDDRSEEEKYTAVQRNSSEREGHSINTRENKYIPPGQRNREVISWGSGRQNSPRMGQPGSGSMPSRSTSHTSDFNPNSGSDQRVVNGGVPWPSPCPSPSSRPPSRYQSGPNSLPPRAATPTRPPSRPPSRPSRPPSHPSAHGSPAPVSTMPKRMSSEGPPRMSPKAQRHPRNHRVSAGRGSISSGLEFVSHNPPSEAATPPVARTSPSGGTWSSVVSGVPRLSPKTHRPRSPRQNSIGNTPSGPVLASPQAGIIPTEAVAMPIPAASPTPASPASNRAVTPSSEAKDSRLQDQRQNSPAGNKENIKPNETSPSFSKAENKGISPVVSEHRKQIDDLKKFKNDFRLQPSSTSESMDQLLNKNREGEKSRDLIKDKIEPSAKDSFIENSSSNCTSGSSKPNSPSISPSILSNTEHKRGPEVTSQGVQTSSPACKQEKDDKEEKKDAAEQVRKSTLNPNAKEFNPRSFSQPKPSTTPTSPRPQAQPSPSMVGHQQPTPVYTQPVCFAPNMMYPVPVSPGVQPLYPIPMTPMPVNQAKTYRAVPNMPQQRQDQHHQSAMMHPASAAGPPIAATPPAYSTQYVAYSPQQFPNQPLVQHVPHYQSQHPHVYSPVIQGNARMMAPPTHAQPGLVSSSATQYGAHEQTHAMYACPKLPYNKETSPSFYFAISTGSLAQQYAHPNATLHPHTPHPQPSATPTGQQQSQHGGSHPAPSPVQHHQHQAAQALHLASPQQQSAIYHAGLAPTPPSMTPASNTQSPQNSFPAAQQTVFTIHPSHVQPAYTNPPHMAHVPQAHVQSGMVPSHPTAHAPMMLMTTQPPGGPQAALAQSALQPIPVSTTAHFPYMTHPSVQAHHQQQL

Structure (SMILES) | Potency
CCn1c(SCc2ccc(F)cc2)nc2c(c1=O)SCC2 | inactive
O=C(NC1=NCCS1)c1ccc(Cl)c(S(=O)(=O)N2CCOCC2)c1 | inactive
Cc1cc2nc3c(=O)n(CCc4ccccc4)c(=O)[nH]c3nc2cc1N | inactive
COc1ccc(COc2ncnc3ccc(Br)cc23)cc1F | inactive
Cc1cccc(C)c1NC(=O)CN1C(=O)COc2ccccc21 | inactive
O=S(=O)(c1ccccc1)N(CC(F)(F)F)c1ccc(C(O)(C(F)(F)F)C(F)(F)F)cc1 | 22.4 µM (active)
Cc1cc(O)nc2c1c(-c1ccccc1)nn2C | inactive
C(=C\c1ccco1)/C1=NN(c2ccccc2)C(c2ccco2)C1 (stereo unspecified) | inactive
CCOC(=O)CN1C(=O)S/C(=C\c2ccc3c(c2)OCO3)C1=O | inactive
COc1ccc(OC)c([N+](=O)[O-])c1C(N)=O | inactive
CC1=CC(=Nc2c(C)n(C)n(-c3ccccc3)c2=O)C=C(C)C1=O | 35.5 µM (active)
CCC(C)Sc1nc(O)c2cnn(-c3ccc(F)cc3)c2n1 (stereo unspecified) | inactive
N#CC1(Nc2cccc(Br)c2)C(=O)Nc2ccccc21 (stereo unspecified) | inactive
O=C(Nc1ccc([N+](=O)[O-])cc1)Nc1ccc(OC(F)F)c(Cl)c1 | 35.5 µM (active)
COc1ccc(N2CC(C(=O)N[C@@H](C)C(=O)NCc3ccccc3OC)CC2=O)cc1 (stereo partly specified) | inactive
CC(=O)c1ccc(N2CCN(C(=O)c3ccc(Cn4c(=S)[nH]c5ccc(N6CCOCC6)cc5c4=O)cc3)CC2)cc1 | inactive
CC1=CC(C)(C)Nc2ccc(OC(=O)CCN3C(=O)c4ccccc4C3=O)cc21 | 25.1 µM (active)
COCC(C)NC(=O)c1cc(-c2ccc(O)cc2)on1 (stereo unspecified) | inactive
COc1ccc(C(=O)N/N=C/c2sc3ccccc3c2O)cc1 | inactive
COC(=O)CCCC(=O)NC1CCCc2c1cnn2-c1ccc(F)cc1F (stereo unspecified) | inactive
CSc1nc(C(=O)NCc2nc(-c3cccc(NC(=O)c4ccccn4)c3)oc2C)cs1 | inactive
Cc1ccc(N2C(=O)c3cccc4c(N5CCN(C)CC5)ccc(c34)C2=O)c2cccnc12 | inactive
Oc1ccc(N=Nc2ccc3c(c2)OCCO3)c2ncccc12 | 15.8 µM (active)
CCCCNC(=O)c1cc2c(=O)n3cccc(C)c3nc2n(Cc2ccncc2)c1=N | inactive
COc1cc2nc(/C=C/c3ccc(N(C)C)cc3)sc2cc1SC | inactive
Fc1cccc(Cc2c(-c3ccco3)nc3ccc(Cl)cn23)c1 | 39.8 µM (active)

Structure (SMILES) | Potency
Cc1c(Cl)cccc1N(CC(=O)NC(C)c1ccccc1)S(C)(=O)=O (stereo unspecified) | inactive
CC1(C)CC(=O)C2=C(C1)N1C(=C(C#N)C2c2ccc(Cl)cc2)N=C(N)c2ccccc21 (stereo unspecified) | 22.4 µM (active)
COc1ccc(NC(=O)c2ccc(-c3ccc(-c4noc(C)n4)cc3C)cc2)cc1N1CCN(C)CC1 | 39.8 µM (active)
C/C(=N\NC(=O)COc1ccccc1-c1ccccc1)c1ccccn1 | 6.7 µM (active)
Cc1ccc(C2C=C(c3ccccc3)Nc3ncnn32)cc1 (stereo unspecified) | inactive
Cn1c(=O)nc2n(Cc3ccccc3)c3ccccc3cc-2c1=O | inactive
c1ccn2c(c1)nc1c2nc2ccccn21 | inactive
O=C(c1nc2n(n1)C(c1ccc(Cl)cc1)C=C(c1ccccc1)N2)N1CCOCC1 (stereo unspecified) | inactive
CCOc1ccc2nc(NCCNS(=O)(=O)c3ccccc3)c(C#N)cc2c1 | inactive
COc1cc(/C=C(\CC(=O)O)c2nc3ccccc3s2)cc(OC)c1O | inactive
O=C1C(Nc2ccccc2)=C/C(=N/S(=O)(=O)c2cccs2)c2ccccc21 | 8.91 µM (active)
CCS(=O)(=O)c1ncc(Cl)c(C(=O)Nc2ccccc2OC)n1 | 35.5 µM (active)
CCOc1cc(/C=C/C(=O)Nc2ccc(C(=O)NCCN(CC)CC)cc2)ccc1OCC(C)C | 22.4 µM (active)
CCCCCCSc1cc(-c2nc3cc(C)ccn3c2NCCCC)ccc1OC | 35.5 µM (active)
OC(COC(c1ccc(Cl)cc1)c1ccc(Cl)cc1)CN1CCc2ccccc2C1 (stereo unspecified) | 25.1 µM (active)
Cc1ccc(C(=O)NCC(=O)N/N=C/c2cccs2)cc1[N+](=O)[O-] | inactive
O=C(c1nc(-c2ccc(Cl)cc2)n2c1CCCCC2)N1CCN(c2ccc(F)cc2)CC1 | 22.4 µM (active)
Cc1nc2ccc(C(=O)Nc3cccc(OCC(=O)N(C)C)c3)cn2c1N(C)CC1CCCCC1 | 35.5 µM (active)
CCN(CC)c1ccc2cc(-c3nc4ccccc4[nH]3)c(=O)oc2c1 | inactive
Cc1cc2nc(-c3cccnc3O)[nH]c2cc1C | inactive
COc1ccc(-n2c(N)c(C(=O)NCc3ccco3)c3nc4ccccc4nc32)cc1OC | inactive
Cc1cccc(N2CC(C(=O)Nc3ccc(S(=O)(=O)Nc4nccs4)cc3)CC2=O)c1C (stereo unspecified) | inactive
CC12CCC(=O)N1C(C(=O)N1CCN(S(=O)(=O)c3ccc(Br)cc3Cl)CC1)CS2 (stereo unspecified) | inactive
COC(=O)c1ccc(CSc2cc(C)c3ccccc3n2)o1 | inactive
C=CCn1c(=N)c(C#N)cc2c(=O)n3ccccc3nc21 | inactive
Cc1ccc(Cn2c(=N)n(CC(=O)c3ccc([N+](=O)[O-])cc3)c3ccccc32)cc1 | 22.4 µM (active)

Structure (SMILES) | Potency
CCOc1ccccc1C(=O)N(Cc1ccccc1)Cc1cc2cc3c(cc2nc1O)OCCO3 | 35.5 µM (active)
COc1cc2cc(C(=O)N3CCN(Cc4ccc5c(c4)OCO5)CC3)c(=O)oc2cc1OC | inactive
CC(=O)Nc1ccc(S(=O)(=O)Nc2cccc3cccnc23)cc1 | inactive
Cc1ccc2cc(CN(Cc3ccc(F)cc3)Cc3nnnn3C3CCCC3)c(O)nc2c1 | 39.8 µM (active)
COC(=O)/C=C/c1sc2nc(C)cc(C)c2c1/N=C/N(C)C | inactive
CC(=O)CC1OC(O)=C(Br)/C1=N/Cc1ccccc1 (stereo unspecified) | 20 µM (active)
CN(C(=O)/C=C/c1ccc([N+](=O)[O-])s1)c1ccccc1 | 33.6 µM (active)
CC(/C=C(\O)c1ccc(Br)cc1)=N/NC(=O)c1ccccc1 | inactive
Cc1ccsc1C(=O)N1CCN(c2ccccn2)CC1 | inactive
OCCNc1c2ccccc2nc2ccccc12 | inactive
Cc1cccn2c(=O)c3cc(C(=O)NCc4cccnc4)c(=N)n(CCCO)c3nc12 | inactive
C=CCNc1nnc(SC2CC(=O)N(c3ccc(OC)cc3)C2=O)s1 (stereo unspecified) | 39.8 µM (active)
CCSc1nnc(NC(=O)CN2C(=O)C3CC=CCC3C2=O)s1 (stereo unspecified) | inactive
C/C(=N\NC(=O)Cc1csc(N2CCOCC2)n1)c1ccc(Cl)c(Cl)c1 | inactive
COC(=O)c1c(C)[nH]c(C(=O)NCCc2ccc(S(N)(=O)=O)cc2)c1C | inactive
Cc1nc(C)c(C(=O)N2CCCC(C(=O)c3ccc4ccccc4c3)C2)s1 (stereo unspecified) | 28.2 µM (active)
Cc1ccc(S(=O)(=O)N2CCN(CC(=O)N3CCCC3)CC2)c(C)c1 | inactive
N#Cc1ccccc1CSc1nc2ccsc2c(=O)n1Cc1ccccn1 | inactive
CCN(CC(O)CON=C1c2ccccc2-c2ccccc21)S(=O)(=O)c1ccc(Cl)cc1 (stereo unspecified) | 17.8 µM (active)
COc1ccc(C(=O)O/N=C(\N)Cc2ccc(Cl)c(Cl)c2)cc1OC | 28.2 µM (active)
CN(C)c1ccc2c(O)ccnc2c1 | inactive
CCOC(=O)C1=NN(C(=O)c2ccc(OC)cc2)C(O)(c2ccc(Cl)cc2)C1 (stereo unspecified) | inactive
Cc1nc(N2CCCCCC2)c2ccccc2n1 | inactive
Cc1[nH]c(N=Nc2ccccc2)nc1N=Nc1ccccc1 | 20 µM (active)
O=C(O)c1cccc(Nc2nc(-c3cc4ccccc4oc3=O)cs2)c1 | inactive
Cc1ccn2c(NCc3ccccc3)c(-c3cccs3)nc2c1 | inactive

Structure (SMILES) | Potency
CC(C)c1ccc(C2=CC(c3cccc(Cl)c3)n3ncnc3N2)cc1 (stereo unspecified) | inactive
CCn1nc(NC(=O)C(C)(C)C)c2cc3cccc(C)c3nc21 | inactive
Cc1ccc(/C=C2\SC(=S)N(CCC(=O)NNC(=O)c3ccncc3)C2=O)cc1 | inactive
Cc1cccc(C(=O)N[C@H](C(=O)Nc2ccc(S(=O)(=O)NC3=NCCCCC3)cc2)C(C)C)c1 | inactive
COc1cccc(NC(=O)COC(=O)CCC(=O)c2cccs2)c1 | inactive
Cc1nc(NN)c2c3c(sc2n1)COC(C)(C)C3 | inactive
N#Cc1c(N)n(CCNC(=O)c2ccccc2)c2nc3ccccc3nc12 | inactive
C#CCNC(=O)C(C)c1ncc(C(F)(F)F)cc1Cl (stereo unspecified) | inactive
Nc1ccc2c3[nH]c4cc(N)ccc4cc-3nc2c1 | inactive
Cc1ccc(C2=NN=C(c3ccccc3)c3ncccc3N2)cc1 | inactive
Cc1cc(C)c2c(CC(=O)O)c(C)[nH]c2c1 | inactive
CCOc1cccc2sc(N(CCCN(C)C)C(=O)c3ccc(S(=O)(=O)N(C)Cc4ccccc4)cc3)nc12 | 39.8 µM (active)
CC(C)(C)c1cc(C(c2cccnc2)N2CCN(CCO)CC2)cc(C(C)(C)C)c1O (stereo unspecified) | 25.1 µM (active)
CC1CCN(C(=O)c2cc(Cl)ccc2NC(=O)c2ccco2)CC1 | inactive
CCOC(=O)C(CC(=O)O)NCc1ccco1 (stereo unspecified) | inactive
O=S(=O)(NCC(Nc1ccc(Cl)cc1)c1ccccc1)c1ccccc1 (stereo unspecified) | 22.4 µM (active)
O=C1c2c(O)ccc(O)c2C(=O)c2c(NCCNCCO)ccc(NCCNCCO)c21 | 2.99 µM (active) and 20 µM (active)
Cc1ccc(N2C(=O)C(Cl)=C(N3CCCCCC3)C2=O)c(C)c1 | inactive
CCN(CC)c1ccc2c(C)c(-c3ccc(N)cc3)c(=O)oc2c1 | inactive
COc1ccc(C2=CC(c3ccco3)n3ncnc3N2)cc1 (stereo unspecified) | inactive
Cn1c2ccccc2n2c(=O)cc(-c3ccccc3)c(C#N)c12 | inactive
COc1ccc2nc(O)c(C(=O)O)cc2c1 | inactive
O=C(CCl)N1N=C(c2ccco2)CC1c1cccs1 (stereo unspecified) | 17.8 µM (active)

— ChEMBL document CHEMBL1201862, “PubChem BioAssay data set” (2004)
